# Test results from PubChem BioAssay AID504915 (The Scripps Research Institute Molecular Screening Center, 2011).
# This is one part of the list. Values without a mark were called inactive. The source made the active and inactive calls. No stated cut-off is given here; in the data, active means activation above about 17%; inactive means the rest.
# Target: 5-hydroxytryptamine receptor 5A (Homo sapiens) (UniProt P47898)
# Assay: HTR5A agonists, retest of hits, confirmation, cell-based, luminescence (AID 504915);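 further: 0% = cells with vehicle only and 100% = full reference agonist response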
# Conditions: HTR5A agonist cell assay, at 9.3 µM, active compounds read high
# Chain of 5-hydroxytryptamine receptor 5A (Homo sapiens) (P47898 whole entry, looked up): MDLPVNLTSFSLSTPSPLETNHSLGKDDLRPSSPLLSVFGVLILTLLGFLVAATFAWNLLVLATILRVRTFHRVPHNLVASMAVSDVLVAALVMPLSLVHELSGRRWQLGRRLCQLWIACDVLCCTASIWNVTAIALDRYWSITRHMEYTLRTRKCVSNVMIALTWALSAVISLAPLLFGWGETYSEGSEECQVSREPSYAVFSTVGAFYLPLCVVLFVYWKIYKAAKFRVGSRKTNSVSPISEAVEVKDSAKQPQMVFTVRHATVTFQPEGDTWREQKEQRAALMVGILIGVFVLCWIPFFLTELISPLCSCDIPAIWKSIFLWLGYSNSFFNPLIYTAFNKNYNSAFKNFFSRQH
row,Structure (SMILES),activation
1,CC(=O)c1c(C)[nH]c(C(=O)OCC(=O)Nc2c(C)cccc2C)c1C,1.01%
2,COc1ccccc1S(=O)(=O)NCc1ccc(C(=O)N(C)Cc2ccc(F)cc2)cc1,-2.33%
3,c1ccc(-n2nc3ccccc3n2)cc1,1.33%
4,COc1cc2c(-c3ccc4c(c3)OCO4)c(-c3ccsc3)oc(=O)c2cc1OC,-0.88%
5,CC1(C)C2CCC1(CS(=O)(=O)NCCc1c[nH]c3ccccc13)C(=O)C2 (centres undefined),35.4% (active)
6,COc1ccc(-c2ocnc2C(=O)Nc2ccc3c(c2)CCC3)cc1,-0.96%
7,Cc1ccccc1CN1CCN(CC(=O)NCc2ccccn2)C1=O,3.7%
8,CCOC(=O)c1cnc2sccn2c1=O,5.5%
9,COc1ccc(S(=O)(=O)N2CCN(CC(=O)N3c4ccccc4CC3C)CC2)cc1OC (centres undefined),5.85%
10,COc1cccc(/C=N/NC(=O)c2[nH]nc3c2CCc2ccccc2-3)c1O,-2.75%
11,COc1ccc(/C=C(\C#N)c2c[nH]c3ccccc23)cc1,0.48%
12,CCOc1ccc(NC(=O)Nc2cc(C)on2)cc1,-2.78%
13,C/C(=N\NC(=O)CNc1cccc2ccccc12)c1ccc(Br)s1,1.77%
14,COC(=O)c1cc(C(=O)OCC(=O)Nc2cc(C)on2)cc([N+](=O)[O-])c1,1.23%
15,Cc1c(C(=O)OCC(=O)N2CCCC2=O)oc2ccccc12,3.43%
16,Cc1ccc(CN2CCN(Cc3ccc(OCCO)cc3)CC2CCO)o1 (centres undefined),2.89%
17,CN1c2ccc(C=O)c3c(C=O)ccc(c23)N(C)C1(C)C,-0.75%
18,CCn1nc(C(=O)OCC(=O)N2c3ccccc3CC2C)c2ccccc2c1=O (centres undefined),-1.95%
19,CN(c1ccccc1)S(=O)(=O)c1cc(C(=O)N2CCN(c3ncccn3)CC2)ccc1Cl,-3.34%
20,Cc1cccc2sc(N(CCCN(C)C)C(=O)CCS(=O)(=O)c3ccccc3)nc12,5.39%
21,O=C(CC(O)(C(F)(F)F)C(F)(F)F)Nc1ccc(Cl)c(Cl)c1,-1.59%
22,O=C(CNCc1ccco1)Nc1cc(S(=O)(=O)N2CCOCC2)ccc1N1CCCC1,-0.44%
23,Cc1ccc(-c2csc(SCC(=O)Nc3cc(C)on3)n2)cc1,2.91%
24,CC(C)OC(=O)c1c(NC(=O)c2ccco2)sc2c1CCCC2,0.39%
